Where “and” joins values, the source holds several entries; their conditions need not be identical. Equal values may be shown once. Where a structure was tested more than once in an assay, its records may differ in their call. Calls of active or inactive are those of the source. Rule for the calls: active = hit-call score of the fitted dose curve at least 0.9, where 1 is the maximum; inactive = score below 0.9.
Assays:
[1] = ATG_M_19_CIS: Attagene CIS-FACTORIAL HepG2 Assay for M19 Transcription Factor (Internal Marker) (AID 2282939); details: HepG2 Attagene CIS-FACTORIAL M19 internal marker reporter; actives raise or lower the signal
In short: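 In this multiplexed cell assay, transiently transfected HepG2 reporter units report endogenous transcription-factor activity; after 24 hours of treatment, labelled reporter cDNA fragments are quantified by capillary electrophoresis and fitted bidirectionally against DMSO.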

[2] = ATG_ERE_CIS: Attagene CIS-FACTORIAL HepG2 Assay for Estrogen Response Element (ERE) (AID 2282940); details: HepG2 ERE cis-reporter, Attagene RNA transcript; actives raise or lower the signal
In short: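 Measuring endogenous transcription factor output, the assay doses transfected HepG2 cells for 24 hours and quantifies reporter transcripts by fluorescent RT-PCR and capillary electrophoresis, with DMSO as baseline.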

[3] = ATG_Ets_CIS: Attagene CIS-FACTORIAL HepG2 Assay for human Erythroblast Transformation Specific (ETS) (AID 2282941); details: HepG2 ETS cis-reporter transcription, actives raise or lower the signal
In short: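 After transient cis-reporter transfection, HepG2 cells receive test chemical for 24 h. Reporter mRNA levels, measured by RT-PCR and capillary electrophoresis fluorescence, are analysed bidirectionally relative to the DMSO baseline.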

[4] = molecular target: Hepatocyte nuclear factor 3-beta (Homo sapiens) (UniProt Q9Y261); assay: ATG_FoxA2_CIS: Attagene CIS-FACTORIAL HepG2 Assay for human Forkhead box A2 (FOXA2) (AID 2282942); details: HepG2 cis-reporter transcription factor activity, 24 h; actives raise or lower the signal
In short: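 Readout: fluorescent reporter transcripts resolved by capillary electrophoresis after RT-PCR. Transiently transfected HepG2, 24 h compound exposure, endogenous TF activity at cis promoter elements. Gain or loss of signal fitted relative to DMSO.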

[5] = ATG_FoxO_CIS: Attagene CIS-FACTORIAL HepG2 Assay for human Forkhead box O (FoxO) (AID 2282943); details: HepG2 Attagene cis-reporter, FoxO element, mRNA; actives raise or lower the signal
In short: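 HepG2, transient MRTU transfection (cis element, endogenous TFs). Dose 24 h. TriZol RNA → oligo(dT) RT → PCR → 6-FAM primer extension → HpaI cut → CE. Gain/loss vs DMSO.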

[6] = ATG_GATA_CIS: Attagene CIS-FACTORIAL HepG2 Assay for human GATA Binding Protein (AID 2282944); details: HepG2 GATA cis-element reporter, Attagene multiplex mRNA; actives raise or lower the signal
In short: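 Measures endogenous transcription factor-driven reporter mRNA in HepG2 cells transiently carrying cis-regulated constructs. 24 h dosing; RNA via oligo(dT) reverse transcription, PCR, HpaI digestion, capillary electrophoresis; fitted relative to DMSO.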

[7] = ATG_GLI_CIS: Attagene CIS-FACTORIAL HepG2 Assay for human Zinc Finger Protein GLI1 (AID 2282945); details: HepG2, Attagene cis-factorial reporter mRNA, GLI element; actives raise or lower the signal
In short: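 Bidirectional curve fits relative to DMSO, using reporter mRNA levels from RT-PCR plus capillary electrophoresis. Cells were HepG2 transiently carrying cis-regulated reporter constructs, harvested 24 h after dosing.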

[8] = molecular target: Bile acid receptor (Homo sapiens) (UniProt Q96RI1); assay: ATG_IR1_CIS: Attagene CIS-FACTORIAL HepG2 Assay for human Nuclear Receptor Subfamily 1 Group H Member 4 (NR1H4), IR1 submotif (AID 2282946); details: IR1 reporter transcription, actives raise or lower the signal
In short: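 Cells (human HepG2) carry transiently transfected cis-promoter reporter transcription units. Compounds are incubated 24 h, total RNA is reverse-transcribed and amplified, and labelled fragments are resolved by capillary electrophoresis. Curves use DMSO as baseline.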

[9] = ATG_GRE_CIS: Attagene CIS-FACTORIAL HepG2 Assay for human Glucocorticoid Response Elements (GRE) (AID 2282947); details: HepG2 GRE cis-reporter, Attagene multiplex mRNA; actives raise or lower the signal
In short: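 Assay uses human hepatoma HepG2 cells transfected with cis-promoter reporter units, exposed 24 h. mRNA from reporters detected by RT-PCR plus capillary electrophoresis; DMSO serves as negative control and baseline.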

[10] = ATG_ISRE_CIS: Attagene CIS-FACTORIAL HepG2 Assay for human Interferon Regulatory Factor 1 (IRF1) binding to an Interferon-Stimulated Response Element (ISRE) (AID 2282948); details: HepG2 ISRE cis-reporter (Attagene), mRNA transcription readout; actives raise or lower the signal
In short: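 Quantitation relies on labelled RT-PCR fragments separated by capillary electrophoresis. Human HepG2 cells bearing cis-promoter reporter constructs were treated 24 h; DMSO served as baseline for bidirectional fitting.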

Measured: AC50

Chain of Bile acid receptor (Homo sapiens) (Q96RI1 whole entry, looked up, the tested form may be a part): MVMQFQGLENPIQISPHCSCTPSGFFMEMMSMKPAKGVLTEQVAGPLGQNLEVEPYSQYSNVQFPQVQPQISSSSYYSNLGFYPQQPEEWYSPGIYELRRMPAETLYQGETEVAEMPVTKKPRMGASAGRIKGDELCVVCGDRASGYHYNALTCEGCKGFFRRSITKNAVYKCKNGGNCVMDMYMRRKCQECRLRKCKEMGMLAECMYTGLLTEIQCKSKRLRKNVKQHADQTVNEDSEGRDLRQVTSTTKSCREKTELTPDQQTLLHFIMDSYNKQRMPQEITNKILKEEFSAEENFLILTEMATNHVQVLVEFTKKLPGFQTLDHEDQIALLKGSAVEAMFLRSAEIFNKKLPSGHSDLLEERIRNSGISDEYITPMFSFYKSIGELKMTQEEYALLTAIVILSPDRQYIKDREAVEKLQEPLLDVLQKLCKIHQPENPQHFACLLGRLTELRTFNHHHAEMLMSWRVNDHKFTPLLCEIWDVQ
Chain of Hepatocyte nuclear factor 3-beta (Homo sapiens) (Q9Y261 whole entry, looked up): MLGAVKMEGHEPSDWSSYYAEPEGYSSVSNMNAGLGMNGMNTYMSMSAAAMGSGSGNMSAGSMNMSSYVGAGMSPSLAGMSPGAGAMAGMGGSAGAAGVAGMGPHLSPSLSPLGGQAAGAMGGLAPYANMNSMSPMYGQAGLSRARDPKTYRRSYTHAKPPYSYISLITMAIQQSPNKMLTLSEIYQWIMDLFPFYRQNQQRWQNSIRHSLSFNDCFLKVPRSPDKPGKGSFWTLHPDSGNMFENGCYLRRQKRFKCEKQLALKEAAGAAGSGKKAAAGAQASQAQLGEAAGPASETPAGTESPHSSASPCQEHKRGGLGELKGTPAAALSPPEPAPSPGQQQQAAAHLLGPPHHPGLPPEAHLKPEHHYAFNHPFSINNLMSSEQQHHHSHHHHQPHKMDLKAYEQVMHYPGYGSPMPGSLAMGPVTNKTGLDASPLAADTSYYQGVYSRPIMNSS

CN(C)CCN(C)C
inactive: all assays above

c1ccc2sc(SNC3CCCCC3)nc2c1
active: [7] 159 µM
inactive: all other assays above

Nc1ccc(Br)cc1
inactive: all assays above

[F][Sn]([c]1ccccc1)([c]1ccccc1)[c]1ccccc1
inactive: [1] | [5] | [6] | [9]
active: [2] 0.0177 µM | [3] 0.32 µM | [4] 0.892 µM | [7] 2.18 µM | [8] 1.24 µM | [10] 0.562 µM

Cc1cccc(C)c1NC(=O)CN1CCCC1=O
inactive: all assays above

CC(F)(F)CC(F)(F)F
inactive: all assays above

COC(F)(C(F)(F)C(F)(F)F)C(F)(C(F)(F)F)C(F)(F)F (centres undefined)
inactive: all assays above

O=NN1CCCCCCC1
inactive: all assays above

C[C@H]1C(=O)O[C@@H]2CCN3CC=C(COC(=O)[C@](C)(O)[C@]1(C)O)[C@H]23
inactive: all assays above

Cc1ccc(CCl)cc1
inactive: all assays above

O=C/C(Cl)=C(/Cl)C(=O)O
active: [5] 132 µM | [8] 46 µM | [10] 100 µM
inactive: all other assays above

CC(C)(c1ccc(O)c(-c2ccccc2)c1)c1ccc(O)c(-c2ccccc2)c1
inactive: all assays above

C[C@@H]1O[C@@H](O[C@H]2C[C@@H](O)[C@]3(CO)[C@H]4[C@H](O)C[C@]5(C)[C@@H](C6=CC(=O)OC6)CC[C@]5(O)[C@@H]4CC[C@]3(O)C2)[C@H](O)[C@H](O)[C@H]1O
active: [3] 0.221 µM | [5] 0.233 µM | [6] 71.6 nM | [9] 0.287 µM | [10] 0.279 µM
inactive: all other assays above

CN(CCCC(O)c1cccnc1)N=O (centres undefined)
inactive: all assays above

Cc1ccccc1OP(=O)(Oc1ccccc1C)Oc1ccccc1C
active: [2] 3.04 µM | [10] 7 µM
inactive: all other assays above

O=C(Nc1ccc(Br)cc1)c1cc(Br)cc(Br)c1O
active: [3] 4.61 µM | [7] 168 µM | [8] 72.3 µM
inactive: all other assays above

CC(=O)C(F)(F)C(F)(F)F
inactive: all assays above

N#CCCC(Br)(C#N)CBr (centres undefined)
active: [7] 53.6 µM | [8] 53.9 µM | [10] 60.8 µM
inactive: all other assays above

ClCCN1CCOCC1
inactive: all assays above

Cc1cc(SCc2sc(-c3ccc(C(F)(F)F)c(F)c3)nc2C)ccc1OCC(=O)O
active: [10] 42.8 µM
inactive: all other assays above

O=c1oc2ccccc2c(O)c1C(CC(O)c1ccc(-c2ccc(Br)cc2)cc1)c1ccccc1 (centres undefined)
active: [7] 46.3 µM | [8] 50.1 µM and 43.6 µM | [10] 24.9 µM
inactive: [1] | [2] | [3] | [4] | [5] | [6] | [7] | [9] | [10]

CCCCCCCCCCCCCCC(Br)C(=O)O (centres undefined)
active: [1] 183 µM | [4] 62.4 µM | [7] 137 µM | [9] 159 µM
inactive: all other assays above

C=CC(=O)OCC(COC(=O)C=C)(COC(=O)C=C)COC(=O)C=C
active: [3] 33.4 µM | [5] 8.71 µM | [8] 12.2 µM | [10] 5.34 µM
inactive: all other assays above

O=C(NC(=O)c1c(F)cccc1F)Nc1cc(Cl)c(Oc2ncc(C(F)(F)F)cc2Cl)c(Cl)c1
inactive: all assays above

CCOCn1c(-c2ccc(Cl)cc2)c(C#N)c(Br)c1C(F)(F)F
active: [3] 60.1 µM | [7] 157 µM | [8] 38.3 µM | [9] 38.1 µM | [10] 1.42 µM
inactive: all other assays above

CC(C)[C@@H](Nc1ccc(C(F)(F)F)cc1Cl)C(=O)OC(C#N)c1cccc(Oc2ccccc2)c1 (some centres undefined)
inactive: all assays above

C[N+](C)(C)Cc1ccccc1
inactive: all assays above

CCOP(=S)(OCC)SCS(=O)(=O)C(C)(C)C
active: [8] 34.8 µM
inactive: all other assays above

CC(c1ccccc1)(c1ccc(O)cc1)c1ccc(O)cc1
active: [2] 0.181 µM | [3] 20.1 µM | [8] 15.6 µM | [10] 19.3 µM
inactive: all other assays above

COC(=O)c1cc(Oc2ccc(Cl)cc2Cl)ccc1[N+](=O)[O-]
active: [2] 39.1 µM
inactive: all other assays above

OC(c1ccc(Cl)cc1)(c1ccc(Cl)cc1)c1cccnc1
active: [7] 9.04 µM | [8] 13.6 µM
inactive: all other assays above

CCN(N=O)C(N)=O
inactive: all assays above

C=CCc1ccccc1O
active: [2] 29.2 µM
inactive: all other assays above

C[As+](C)(C)CC(=O)[O-]
inactive: all assays above

Clc1ccc(C(Cl)(Cl)Cl)cn1
active: [2] 2.86 µM
inactive: all other assays above

CCOc1ccc(N)cc1
inactive: all assays above

C=CC(F)(C(F)(F)F)C(F)(F)C(F)(F)F (centres undefined)
inactive: all assays above

Brc1ccc(Oc2c(Br)cc(Br)cc2Br)c(Br)c1
inactive: all assays above

CNC(=O)CSP(=O)(OC)OC
inactive: all assays above

O=S1(=O)OC(c2cc(Br)c(O)c(Br)c2)(c2cc(Br)c(O)c(Br)c2)c2ccccc21
inactive: all assays above

COc1ccc([N+](=O)[O-])cc1O
inactive: all assays above

C=CC(=O)NC(C)(C)CC(C)=O
not listed: [8]
inactive: all other assays above

CN(N=O)c1ccc([N+](=O)[O-])cc1
inactive: all assays above

CN(C)c1ccc(N=O)cc1
active: [8] 9.69 µM | [9] 23.6 µM | [10] 9.25 µM
inactive: all other assays above

O=S(=O)(Oc1ccc(Cl)cc1)c1ccc(Cl)cc1
not listed: [8]
inactive: all other assays above

Oc1ccc(Cc2ccc(O)cc2)cc1
active: [2] 0.774 µM
not listed: [8]
inactive: all other assays above

From PubChem BioAssay (EPA / NIEHS)
